# Assay outcomes as filed in PubChem.
# The list is not random: actives were taken first. Their share in the collection is about 2%.
# PKA-R1A act – PKA-R1A complex activation | AID 504707 | activation, % at 11.4 µM | P00514+P68181 | 340,000 compounds, 0.083% hits | PKA-R1A dissociation, Cy5-IP20 fluorescence polarization; scaled: DMSO 0%, 113 µM cGMP 100%;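 active means percent activation above the mean of all tested compounds plus 3 SD, cut at about 19% in these data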;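 further: higher means more PKAc released from R1A so a rise in polarization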
# MsrA inh – inhibits bovine methionine sulfoxide reductase A; purified bovine MsrA, absorbance read-out; AID 651718; 360,000 compounds, 0.75% hits; inhibition, % at 15.5 µM;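 further: 0% = vehicle wells with enzyme and 100% = reference inhibitor wells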
# Mot1-301 SUMO – inhibitors of SUMOylation pathway: yeast Mot1-301 growth rescue; S. cerevisiae Mot1-301 growth rescue, ATP luminescence, 38.5C; percent above DMSO median, 100 means doubled; 320,000 compounds, 1% hits; AID 2716; growth rescue, % at 18.8 µM;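 active means every valid replicate shows activation above 250% relative to neutral control wells; inactive means the rest, any valid replicate at or below 250%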;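 further: OY570 slx delta 5 strain wells were the positive control but not used for scaling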
# PKA-R2B act – activators of human PKA-R2B complex; P22694+P31323; PKA-R2B holoenzyme dissociation, Cy5-IP20 fluorescence polarization; R2B truncated from residue 108, S112A mutant; 0% DMSO only, 100% 113 µM cGMP; activation, % at 11.4 µM; 340,000 compounds, 0.079% hits; AID 504700;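 active means activation above a cutoff set at the mean over all compounds plus 3 SD, cut at about 18% in these data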;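 further: higher means more holoenzyme dissociation and a rise in polarization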
# Target sequence (P31323 whole entry, looked up, other chains not shown, the tested form may be a part): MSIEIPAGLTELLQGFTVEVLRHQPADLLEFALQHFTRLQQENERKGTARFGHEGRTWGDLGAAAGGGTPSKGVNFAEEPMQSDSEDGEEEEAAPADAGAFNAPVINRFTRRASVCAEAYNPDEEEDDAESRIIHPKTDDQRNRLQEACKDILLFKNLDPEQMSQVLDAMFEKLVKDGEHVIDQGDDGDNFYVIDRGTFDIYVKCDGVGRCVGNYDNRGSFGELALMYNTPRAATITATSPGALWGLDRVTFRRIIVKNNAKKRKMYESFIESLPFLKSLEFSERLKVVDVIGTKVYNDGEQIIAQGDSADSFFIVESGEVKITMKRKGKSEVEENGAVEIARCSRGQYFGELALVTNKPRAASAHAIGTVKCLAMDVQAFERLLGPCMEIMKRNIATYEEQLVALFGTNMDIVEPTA
# MsrA act – bovine methionine sulfoxide reductase A activation | 360,000 compounds, 0.3% hits | purified bovine MsrA, absorbance read-out | activation, % at 10.6 µM; in the data active means activation above about 7.5%;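 further: 0% = vehicle and 100% = reference activator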
# MsrA conf – confirmation of bovine MsrA inhibitors; inhibition, % at 15.5 µM; purified bovine MsrA, absorbance read-out; 2,300 compounds, 41% hits; AID 651822; shares compounds with MsrA inh;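 further: coupled to thioredoxin reductase with NADPH and selenocystamine and DMSO as substrate; 0% = vehicle only and 100% = full effect of reference inhibitor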
# Numbers without * were called inactive; . = not tested or not shown. Unless noted, no stated cut-off is given here; in the data, active means inhibition above about 4.5%; inactive means the rest.
SMILES,PKA-R1A act,MsrA inh,Mot1-301 SUMO,PKA-R2B act,MsrA act,MsrA conf
S=C1NCCN1c1ccc(Cl)cc1,.,0,.,.,.,.
COC(=O)[C@@]12C[C@@H](CC(=O)N3CCN(C(=O)c4ccco4)CC3)C(=O)N(Cc3ccccc3)C1=CCC(C)(C)C2,.,-1,.,.,.,.
Cn1cc(C(=O)N/N=C/C(Br)=C/c2ccccc2)ccc1=O,-9,6.7*,-43,3,-7,5.7*
O=C(C(=O)N1CCN(C(=O)C2CCC2)CC1)c1cccc(C(F)(F)F)c1,.,0,.,.,.,.
CCN(CC)C(=O)COc1cc(C)c(Cl)c(C)c1,0,37*,166,-8,-1,1
CCCCCCCCN,.,0,.,.,.,.
CCOc1ccccc1NC(=O)c1c(NC(=O)CCC(=O)O)sc2c1CCCCC2,4,2,.,0,-4,.
Cc1cc(C)c2c3c(sc2n1)C(c1cccc(F)c1)C(C#N)=C(N)O3 (stereo not given),-3,10*,-7,1,-3,4
COc1ccccc1NS(=O)(=O)c1ccc(N/N=C/c2ccccc2OCC(=O)O)c([N+](=O)[O-])c1,6,5.4*,78,-1,-4,3
COc1cc(N(C)C)ccc1C=c1c2ccccc2n2c1cc(-c1ccccc1)[n+]2C,-3,0,.,-3,4,.
CCC(=O)/C=C1\Sc2ccc(OC)cc2N1CC,-12,5.7*,-1,-12,-7,4
COc1ccc(N2CCN(CC(=O)Nc3c(C)cccc3C)CC2)cc1,2,1,.,4,-2,.
CC1(C)CC(c2nc(-c3ccc([N+](=O)[O-])cc3)cs2)CCO1 (stereo not given),3,4.8*,5,-2,-4,2
CN(C)CCCN1CC(=O)N2CCc3ccc(Br)cc3C2CC1=O (stereo not given),.,-1,.,.,.,.
CN/C=C1\C(=O)C(C)(C)Oc2ccc3ccc(=O)oc3c21,-5,5.4*,-19,-7,-6,4
CN(C)c1ccc(/C=N/Nc2cccc(C(=O)O)c2)cc1,-12,5.1*,-15,-12,-4,4
Fc1ccccc1N1CCN(C(c2ccnc3ccccc23)c2nnnn2-c2ccc3c(c2)OCCO3)CC1 (stereo not given),.,0,.,.,-3,.
Fc1cccc(/C=N/Nc2ncnc3nc[nH]c23)c1,-3,5.2*,-15,-16,-4,4
C/C(=N\Nc1ccc(Cl)c(C(=O)O)c1)c1cc2ccccc2o1,-6,5.4*,8,0,-5,5.8*
Oc1ccc(/C=N/Nc2ccc(C(F)(F)F)cn2)cc1,0,5.5*,18,-2,1,3
COc1ccc(Nc2nnc(-c3ccc4c(c3)OCO4)o2)cc1,.,-1,.,.,.,.
COc1cccc(C2C3=C(CC(C)(C)CC3=O)Nc3n[nH]c(C)c32)c1 (stereo not given),8,4,4,2,-1,.
C[C@@H]1COc2cc(N3CCCC3)ccc2S(=O)(=O)N1,.,-1,.,.,.,.
O=C(N[C@H](C(=O)N1CCC[C@H]1C(=O)NCc1ccccc1)c1ccccc1)c1ccc(Cl)cc1Cl,.,0,.,.,.,.
CC1(C)CC(N2CCOCC2)=CC(=[N+]2CCOCC2)C1,8,10*,0,-2,-9,5.5*
SMILES,PKA-R1A act,MsrA inh,Mot1-301 SUMO,PKA-R2B act,MsrA act,MsrA conf
CCc1c(O)nc(SCC(=O)Nc2ccccc2OC)[nH]c1=O,-9,-1,-14,-6,-2,.
C(=N\n1cnnc1)/c1cn(-c2cccs2)nc1-c1ccccc1,-7,4.8*,-15,-2,-3,3
Cn1cnc([N+](=O)[O-])c1Oc1cccc2ccccc12,-2,1,-8,-4,-2,.
O=c1oc2ccccc2cc1-c1nc2ccccc2o1,9,5.2*,-5,3,-18,4
COc1cc2c(cc1OC)-c1cc(Nc3ccc4c(c3)OCCO4)nc(=O)n1CC2,-1,5.1*,-13,3,-5,4
O=C(N/N=C/c1ccco1)c1cc2ccccc2o1,-11,6.0*,34,-2,-6,7.6*
CC(/C=C/c1ccc2c(c1)OCO2)=N/NC(=O)c1cccnc1,6,7.2*,-6,9,-4,5.5*
O=C(O)C(Cc1ccccc1)Nc1ccc([N+](=O)[O-])cc1[N+](=O)[O-] (stereo not given),-3,3,-22,-4,-2,.
Cc1ccnc(NS(=O)(=O)c2ccc(NC(=O)/C=C/c3ccccc3)cc2)n1,-19,1,-1,2,-6,.
COc1ccc(/C=N/NC(=O)c2c(C)n(C)c3ccc(OC)cc23)c(OC)c1,-1,4.9*,-18,0,-5,4
Cc1ccc(C(=O)N/N=C/c2nc3ccccc3n2C)cc1,-15,2,97,-10,-5,.
CCCCCN(C(=O)Cc1c(C)n(CCCCC)c2ccccc12)c1ccc(Oc2cccnc2)c(C)c1,.,0,.,.,.,.
CC(=NNc1cc(C)c2ccccc2n1)c1ccccn1,.,1,.,.,.,.
Cc1ccc(C)c(Nc2nc3ccccc3n3cnnc23)c1,3,11*,1,5,-3,6.7*
Cc1[nH]nc2c1C(c1ccsc1)C1=C(CC(C)(C)CC1=O)N2 (stereo not given),-22,4.7*,-14,-2,-14,3
COc1cccc(C(c2nnnn2C(C)(C)C)N2CCN(C/C=C/c3ccccc3)CC2)c1OC (stereo not given),.,0,.,.,-2,.
CCOC(=O)C1CCCN(C(=O)c2cnn3c(C(F)F)cc(-c4ccc(C)cc4)nc23)C1 (stereo not given),-4,29*,12,2,6,23*
COc1ccc2c(c1)-c1c(sn(-c3ccccc3)c1=S)C(C)(C)N2,-7,4.7*,2,-2,-6,1
CCCOC(=O)c1c(NC(=O)/C=C/c2cnn(C)c2C)sc(C(=O)OCC)c1C,-1,-1,212,1,-3,.
O=C(/C=C/c1cccc(F)c1)c1ccc(N2CCOCC2)cc1,0,1,7,-9,-4,.
O=C(N/N=C/C(Br)=C/c1ccccc1)c1cnccn1,-2,6.3*,55,6,-6,4.6*
O=C(NC(=S)Nc1ccccc1N1CCOCC1)c1ccco1,-3,8.0*,3,-1,-2,4
Cc1cc(/C=C(\C#N)C(=O)O)c(C)n1CC(C)C,-5,7.2*,3,2,-3,3
COCc1cn(-c2nc3ccccc3s2)nn1,.,0,.,.,-3,.
COc1cc(/C=N/NC(=O)C(Cc2c[nH]c3ccccc23)NC(=O)OCc2ccccc2)cc([N+](=O)[O-])c1O (stereo not given),5,5.8*,-25,-21,-7,5.2*
